From PubChem BioAssay
DT40 TDP1 no CPT: qHTS for Inhibitors of human tyrosyl-DNA phosphodiesterase 1 (TDP1): qHTS in cells in absence of CPT | DT40 Tdp1-/- hTDP1 cells, no CPT, ATP luminescence, 48 h | Potency, µM (highest dose often 46.2 µM), for inactives: at the highest dose activity change, negative = growth inhibition, most hits filed as inhibitors | actives 15% (n = 420,000) | AID 686978, 2013; further: potency means the concentration at half of the fitted maximal effect; nearly all actives have a fitted effect of over 55% in size
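Camptothecin absent (DMSO only). Human TDP1-complemented DT40 knockout cells, 400 cells/well, 37 °C for minimum 48 hr; ATP measured via CellTiter-Glo, 30 min dark incubation, luminescence.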
HT1080 IDH1KD tx: HT-1080 IDH1 knockdown cell toxicity (counter line); HT-1080 IDH1 knockdown viability, ATP luminescence, 48 h; Potency, µM (doses to about 46.1 µM), inactives show top-dose activity, negative = toxicity, most hits filed as cytotoxic; actives 2% (n = 360,000); AID 686971;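 further: potency means the concentration at half of the fitted maximal effect; 0% = DMSO wells and -100% = cell-free medium wells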
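Using the IDH1-knockdown HT-1080 line run in the same batch and compound series as the NT line, viability after 48 h at 37 °C was determined by CellTiter-Glo luminescence and expressed as % activity.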
TDP1 cell CPT: DT40-hTDP1 cell growth loss with CPT | chicken DT40 Tdp1-/-;hTDP1 cells + 20 nM CPT, ATP luminescence, 48 h | Potency, µM (top dose mostly 46.2 µM), for the others: at the highest dose activity change, negative = growth inhibition, usual class: inhibitors | actives 12% (n = 420,000) | AID 686979; further: potency means the concentration at half of the fitted maximal effect; nearly all actives have a fitted effect of over 55% in size
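Chicken DT40 Tdp1-/- cells stably complemented with human TDP1 were seeded at 400 cells/well in medium containing 20 nM camptothecin, exposed to pin-transferred compounds, and grown at 37 °C for at least 48 hr. Viability was read as ATP luminescence.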
IL1B secr inh: inhibitors of inflammasome signaling (IL-1 beta secretion); actives 4.7% (n = 360,000); THP-1 LPS/ATP IL-1B secretion, AlphaLISA, 16 h; active compounds read low; activity change, % at 57.5 µM; in the data active means activity change below about -50%; inconclusive means mostly about -30% to -49%
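THP-1 cells pretreated 1 hr with compounds (up to 57.5 uM final), then stimulated with LPS (250 ng/mL final) plus ATP (1.25 mM final); secreted IL-1B measured by AlphaLISA after 16 hr, decreased signal indicating inhibition.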
HT1080NT lethal: kills 2HG-producing HT-1080-NT fibrosarcoma cells | actives 1.6% (n = 360,000) | HT-1080-NT fibrosarcoma viability, CellTiter-Glo ATP luminescence, 48 h | Potency, µM (series often up to 46.1 µM), for the others: at the top dose activity, negative = less viability, actives largely listed as cytotoxic | AID 686970;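 further: NT is the 2HG producing partner of a matched IDH1 knockdown line; potency means the concentration at half of the fitted maximal effect; 0% = DMSO-treated cells and -100% = media-only wells without cells; nearly all actives have a fitted effect of over 55% in size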
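Read-out is CellTiter-Glo luminescence after 10 minutes at room temperature, following 48 hours' compound treatment of HT-1080-NT cells (750 cells/well, RPMI, 5% FBS, 37 degrees C).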
The depositor's hits bear a star; ? = inconclusive; · = no result shown; [ ] = another dose, or the depositor's remark. Shown are actives, neighbours in structure and some others; about 19% of the full set was active somewhere. Unless noted, the call rests on the fitted dose curve; in most records, active means well fitted curve in the direction sought with a large enough effect; inconclusive means small, poorly fitted or top-dose-only effect, or another doubt; inactive means no such curve, though single readings can be large; an effect the other way counts as inactive or inconclusive. Unless noted, on the % scale 0 is the no-effect control and ±100 the full control effect.

SMILES	DT40 TDP1 no CPT	HT1080 IDH1KD tx	TDP1 cell CPT	IL1B secr inh	HT1080NT lethal
COc1cc(NC(=O)Cn2c(=O)n(CC(=O)NCCc3ccc(OC)c(OC)c3)c(=O)c3sccc32)cc(OC)c1	-26%	·	-29%	·	·
O=C1C=C(c2ccc(F)cc2OCc2ccccc2)C[C@@H](c2ccc(F)cc2)C1	4%	-17%	-9%	-18	-15%
CCCCNC(=O)c1nc(-c2cc3ccccc3[nH]2)oc1-c1cccc(C(F)(F)F)c1	?	1%	15µM*	-3	-1%
COc1cc(Cl)ccc1OCc1cc(C(=O)N2C[C@]3(C)C[C@H]2CC(C)(C)C3)no1	16µM*	-27%	?	-14	0%
CC(C)NC(=O)C1(C)CSCC(=O)N1CCCn1ccnc1 (stereo not given)	3%	5%	15%	18	11%
COc1ccc(-c2nc(CSCC(=O)N3CCN(c4ccccc4)CC3)c(C)o2)cc1	10µM*	·	10µM*	·	·
C=CCn1c(SCC(=O)Nc2ccc(C(=O)O)cc2)nc2scc(-c3ccccc3)c2c1=O	-6%	-12%	6%	-13	3%
CCC(C)NC(=O)Cn1c(=O)n(CCCCC(=O)NCc2ccco2)c(=O)c2ccccc21 (stereo not given)	-20%	-1%	-5%	-15	-5%
CCCC/C(O)=C1\C(=O)CC(C)(C)CC1=Nc1ccc(OC)cc1	?	-2%	?	?	-2%
CCOc1ccc(-c2nnc(SCC(=O)c3ccccc3)n2-c2ccccc2)cc1	6.5µM*	·	?	·	·
O=C(N/N=C/c1cn(-c2ccccc2)nc1-c1cc2ccccc2o1)c1ccncc1	18µM*	?	26µM*	?	?
COc1ccc(-c2nc3ccc(C)cn3c2NCc2ccc3c(c2)OCO3)cc1	?	3%	-8%	-3	2%
COc1ccc(C2C(=O)N(C3CCCCC3)CC(=O)N2CC2COc3ccccc3O2)cc1 (stereo not given)	?	0%	?	-9	6%
C[C@@H]1CC=C[C@@H]2[C@H]1C(=O)N(Cc1ccccc1)[C@H]2c1cccc(C#Cc2ccccc2)c1	10µM*	?	29µM*	33	-29%
CC(=O)c1c(C)[nH]c(C(=O)COC(=O)c2cc(C)oc2C)c1C	2.6µM*	-11%	?	?	-3%
Cc1cc(C)nc(SCC(=O)Nc2ccc3c(c2)OCO3)n1	0%	2%	-14%	-83*	3%
O=C(Nc1ccc(F)c(F)c1)c1cc(S(=O)(=O)N2CCc3ccccc32)ccc1F	10µM*	·	10µM*	·	·
O=c1[nH]c2ccccc2c(=O)c2ccccc12	-25%	-4%	-7%	-17	-1%
Cc1ccccc1Cn1c(=O)n(CCC(=O)NCc2ccco2)c(=O)c2sccc21	-9%	·	-4%	·	·
CCC(=O)NC(NC(=S)Nc1ccc(S(N)(=O)=O)cc1)C(Cl)(Cl)Cl (stereo not given)	-1%	-4%	-5%	0	-8%
CCN(CC)C(=O)c1ccc(N)cc1	7%	6%	1%	-21	-5%
CC1CC[C@@]23CCC4(C)[C@@]5(C)CCC6C(C)(C)C(=O)CC[C@@]6(C)C5C=C[C@@]4(OC2=O)C3C1C (stereo not given in full)	-8%	·	-1%	·	·
COc1cc2ncc(C(=O)c3ccccc3)c(N3CCN(Cc4ccccc4)CC3)c2cc1OC	18µM*	-30%	?	-77*	?
O=C1/C(=C/c2ccncc2)SC(=S)N1Nc1ccccc1	?	5.8µM*	?	·	?
O=C(NNc1cc(C(F)(F)F)nc2ccccc12)Nc1cccc(Cl)c1	16µM*	21µM*	?	-89*	?
CC1(C)Cc2ccccc2-c2nnc(SCC(=O)Nc3ccc4c(c3)OCO4)n21	?	-2%	16µM*	?	1%
Cc1ccc(C)c(N2CCN(S(=O)(=O)c3cc(C(=O)Nc4ccccc4C(F)(F)F)ccc3F)CC2)c1	13µM*	·	12µM*	·	·
O=C(Nc1nc(-c2ccccc2)cs1)NC1CCCCC1	-29%	-15%	-30%	-9	-20%
COc1ccc(OC)c(NC(=O)CSc2nccn2Cc2ccco2)c1	-22%	0%	?	0	11%
